This is a sample that favours compounds with a hit; in the whole collection about 1.6% have one here.
KCNQ2 pot – enhances the rat KCNQ2 potassium channel; O88943; CHO-K1 KCNQ2, FluxOR thallium flux fluorescence; stronger effect = higher value; B-score at 10 µM; 0.54% of 310,000 active; AID 2239;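 active means fluorescence ratio B-score at least 3 SD of library B-scores, with initial fluorescence B-score within 3 of them, cut at about 5.3 in these data; same plate scores as AID 2156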;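 further: B-score of peak minus minimum over baseline fluorescence ratio after K+ and Tl+ stimulus; positive B-score means potentiation of KCNQ2 with more thallium influx and brighter signal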
KCNQ2 block – blocks the rat KCNQ2 potassium channel; O88943; CHO-K1 KCNQ2, FluxOR thallium flux, 20 min; stronger effect = lower value; AID 2156; B-score at 10 µM; 1.1% of 310,000 active;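 active means fluorescence ratio B-score at most minus 3 library SDs, with starting brightness B-score within 2 library SDs, cut at about -5.5 in these data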
Of the large screens only hits and unclear results are named; the others gave an inactive call.

CC(/C=C1\SC(=S)N(NC(=O)c2ccccc2C)C1=O)=C\c1ccccc1	none (no result: KCNQ2 pot)
COCCN1C(=O)C(=O)/C(=C(/O)c2ccc(S(=O)(=O)N3CCOCC3)cc2)C1c1cccc([N+](=O)[O-])c1 (stereo not given)	none
N#Cc1ccccc1Sc1ccccc1C(=O)OCC(=O)NC12CC3CC(CC(C3)C1)C2	KCNQ2 pot 6.3
COc1ccc(Oc2cnc3ccccc3n2)cc1	KCNQ2 block -6.04
Cc1noc(C)c1-c1nc(CS(=O)(=O)c2ccccc2)no1	none (no result: KCNQ2 pot)
CCn1nc(C)c(CN2CCC(Oc3ccc(C(=O)N4CCCC4)cc3)CC2)c1C	none (no result: KCNQ2 pot)
O=C(NCc1ccco1)C(c1ccc(F)cc1)N(C(=O)Cc1cccs1)c1cccnc1 (stereo not given)	none (no result: KCNQ2 pot)
O=C(O)c1ccc(Cl)c(NCc2cccs2)c1	none (no result: KCNQ2 pot)
Brc1cc(Cc2nnc(-c3ccccc3)o2)c(Br)s1	none (no result: KCNQ2 pot)
Cc1cccc(-n2c(C)c(C)c3c(N)ncnc32)c1	none (no result: KCNQ2 pot)
CCN1C(=O)C(CC(=O)Nc2ccc(F)cc2)N(CCc2ccc(OC)cc2)C1=S (stereo not given)	KCNQ2 block -6.7
Cc1nn(-c2ccccc2)c(C)c1C(=O)NCc1ccc(S(N)(=O)=O)cc1	none (no result: KCNQ2 pot)
Fc1cccc(-c2cc3nc(-c4ccccc4)cc(N4CCC5(CC4)OCCO5)n3n2)c1	none (no result: KCNQ2 pot)
COc1ccc(Cl)cc1NC(=O)c1[nH]c(C)c(C(C)=O)c1C	none
Cc1ccc(S(=O)(=O)NCc2ccccc2)cc1C(=O)N1CC(C)CC(C)C1 (stereo not given)	KCNQ2 block -6.01
Cc1ccc(C(=O)Nc2cc(Cl)ccc2Oc2ccccc2)cc1[N+](=O)[O-]	KCNQ2 block -6.1
CC(C)OC(=O)/C(=C\c1cccc2ccccc12)NC(=O)c1ccccc1	none (no result: KCNQ2 pot)
COc1cccc(-c2nn(-c3ccc(C)cc3)cc2C(=O)NCC(c2cccs2)N2CCOCC2)c1 (stereo not given)	KCNQ2 block -6.9
NC(=S)N=Nc1c(O)[nH]c2c(Br)cc(Br)cc12	none (no result: KCNQ2 pot)
O=C(COc1ccc([N+](=O)[O-])cc1)Nc1cccc2nsnc12	none (no result: KCNQ2 pot)
Cc1ccc(C(=O)N2c3ccccc3N(Cc3ccccc3)C(=O)C2(C)C)cc1	KCNQ2 block -5.6
COc1ccccc1N1CCN(C(=O)CSc2nc(-c3ccccc3)cc(=O)[nH]2)CC1	none (no result: KCNQ2 pot)
CCOc1cc(C(=O)NC2CC(C)(C)NC(C)(C)C2)cc(OCC)c1OCC	none (no result: KCNQ2 pot)
O=C(CN(C(=O)c1csnn1)c1ccccc1)NCCc1ccccc1	none
Cc1ccc(-c2nc3ccccc3c(=O)n2NC(=O)COc2ccccc2)cc1	KCNQ2 block -6.8
CC(=O)Nc1cccc(NC(=O)CSc2ncc(-c3ccc(Cl)cc3)n2Cc2ccco2)c1	KCNQ2 block -6.6
O=C(Cc1ccccc1)Nn1c(-c2ccccc2F)nc2ccccc2c1=O	KCNQ2 pot 9.4
CN(C)CCOC(=O)c1ccc2c(c1)S(=O)(=O)c1ccccc1C2=O	none
O=C(O)c1ccc(S(=O)(=O)/N=C2\C=C(Nc3ccccc3F)C(=O)c3ccccc32)cc1	none
CC(C)(C)n1cnc2cc(NC(=O)c3ccccc3)ccc21	none
CCCCCc1nnc(NC(=O)Cn2cnc3ccccc3c2=O)s1	none
CC(CNC(=O)CCc1nnc2ccc(N3CCC4(CC3)OCCO4)nn12)c1ccccc1 (stereo not given)	none
Cc1nnc(SCC(=O)c2ccc(C(C)C)cc2)s1	none
O=C(NNC(=O)c1cc2ccccc2cc1O)c1cccs1	none
O=C(Cc1cc2ccccc2o1)NCc1ccc(F)cc1	none (no result: KCNQ2 pot)
Cc1c(Cl)cccc1NC(=O)CN1CCC(C(O)(c2ccccc2)c2ccccc2)CC1	KCNQ2 block -6.2
O=C1Cc2ccccc2C(c2ccc(Br)cc2)N1 (stereo not given)	KCNQ2 block -6.27
Oc1c(Br)cc(Br)cc1C=NCc1ccccc1	none (no result: KCNQ2 pot)
Cc1ccc(C(=O)NNc2ncnc3c2cnn3C)cc1	none (no result: KCNQ2 pot)
Cc1cccc(NS(=O)(=O)c2cc(C(=O)OC(C)C(=O)NCc3ccc4c(c3)OCO4)ccc2C)c1 (stereo not given)	KCNQ2 block -6.4
Cc1cc(C)c(OCC(=O)Nc2ccccc2N2CCCCC2)c(C)c1	KCNQ2 block -5.56
CN(C)C(=O)CCCCCCCCC(=O)N(C)C	none (no result: KCNQ2 pot)
Oc1c(Br)cc(Br)cc1C=NCc1ccc(F)cc1	KCNQ2 pot 11
CCOC(=O)c1cccc(NC(=O)CSc2nnc(COc3ccccc3)n2CC)c1	none (no result: KCNQ2 pot)
COCCn1c(C)cc(C(=O)CSc2nc(C)cc(C)c2C#N)c1C	none (no result: KCNQ2 pot)
COc1ccc2oc(C(=O)OCC(=O)NCCc3ccccc3)c(C)c2c1	none
CCOC(=O)Cn1c(S(=O)(=O)Cc2ccc(Cl)cc2)nc(-c2ccccc2)c1-c1ccccc1	KCNQ2 block -6.5
Cc1ccc(-c2nc3cccnc3s2)cc1NS(=O)(=O)c1ccc2c(c1)CCCC2	KCNQ2 block -6
Cc1nnc(SCC(=O)NC(C)(C)C)n1NCc1c(F)cccc1Cl	none
c1ccc(-c2nc3ccccc3[nH]2)nc1	none (no result: KCNQ2 pot)
C=CCn1c(NCc2ccc(OC)cc2)nc2ccccc21	none (no result: KCNQ2 pot)
COc1cccc(NC(=O)CN(C)C(=O)c2cc(C)on2)c1	none
CCCn1c(C(C)Nc2nc(-c3cc(Cl)c(N)c(Cl)c3)cs2)nc2cc(Cl)c(N3CCCCC3)cc21 (stereo not given)	none (no result: KCNQ2 pot)
O=C(NCCS(=O)(=O)N1CCN(c2ccccc2)CC1)c1cccc(F)c1	none
Cc1cccnc1NC(=O)NC(=O)c1ccc(C(C)(C)C)s1	none
CCc1ccccc1NC(=O)CN(C)C(=O)Cn1cc(C(F)(F)F)cc(Cl)c1=O	none
COc1ccc(/C=N/N2CCN(c3ccccc3OC)CC2)cc1Br	none (no result: KCNQ2 pot)
Cc1cccc(C(=O)NNC(=S)NC(=O)c2ccccc2)c1	none
Cc1sc2ncn(CC(=O)Nc3ccccc3F)c(=O)c2c1-c1ccccc1	none
CN(C(=O)COC(=O)c1sc2ccccc2c1Cl)C1CCCCC1	none (no result: KCNQ2 pot)
CC1CC(NC(=O)Cc2ccc(Br)cc2)CC(C)(C)C1 (stereo not given)	KCNQ2 block -5.7
COc1ccc(/C=N/n2c(-c3ccccc3)n[nH]c2=S)cc1	none (no result: KCNQ2 pot)
Cc1occc1C(=O)N1CCN(S(=O)(=O)c2ccccc2)CC1	none (no result: KCNQ2 pot)
CC1=C(C(=O)Nc2ccc(C(=O)NCCCN3CCCCC3)cc2)SCCO1	none
Cc1ccc(C(=O)N2Cc3ccccc3CC2C(=O)O)cc1 (stereo not given)	none
CCOC(=O)c1c(NC(=O)Cc2cccs2)sc2c1CCCC2	none (no result: KCNQ2 pot)
CCN(c1ccccc1)S(=O)(=O)c1cc(C(=O)Nc2ccc(Br)cc2)ccc1F	KCNQ2 block -6.2
CCC1CC(C(=O)Nc2ccccc2)C(=O)O1 (stereo not given)	none
CC(C)C(=O)N1CCN(c2ccccc2NC(=O)c2cccc3ccccc23)CC1	KCNQ2 block -7.3
O=C(COc1ccc(F)cc1)c1ccc2c(c1)CCCC2	none (no result: KCNQ2 pot)
COc1ccccc1CNC(=O)CN(Cc1ccc(Cl)cc1)S(C)(=O)=O	KCNQ2 block -5.9
